LmPK inh: qHTS Assay for Inhibitors of Leishmania Mexicana Pyruvate Kinase (LmPK); Q27686; purified LmPK, Kinase-Glo ATP luminescence, 1 h; Potency, µM (top dose mostly 57.5 µM), without a hit: at the highest dose activity change, negative = inhibition, most hits filed as inhibitors; 290,000 compounds, 0.37% hits; also: potency is read from the fitted curve at half-maximal effect; % is scaled to controls: 0 for no effect and ±100 for the full control effect
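In 50 mM imidazole pH 7.2 with 7 mM MgCl2, LmPK (0.1 nM) turned over PEP (0.5 mM) and ADP (0.1 mM) for 1 h at room temperature. Luciferase read-out of ATP.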
Cycloheximide cs: Cycloheximide Counterscreen for Small Molecule Inhibitors of Shiga Toxin; cell reporter, cycloheximide protein synthesis inhibition counterscreen; max response, %; 300,000 compounds, 12% hits; AID 2314, 2010; in the data active = max response mostly above about 13%, no sharp cut-off; inactive = mostly below about 14%; also: read at 38.3 µM for the half of the compounds with a filed dose; 0% is about no effect
Sm TGR block: qHTS Assay for the Inhibitors of Schistosoma Mansoni Peroxiredoxins; Schistosoma mansoni thioredoxin glutathione reductase (TGR), Q962Y6; purified TGR, DTNB reduction, TNB absorbance 405 nm; Potency, µM (titrated, usually from 114 µM), without a hit: top-dose activity change, negative = inhibition, most hits filed as inhibitors; 360,000 compounds, 3% hits; AID 485364, 2010; also: potency is read from the fitted curve at half-maximal effect; % is scaled to controls: 0 for no effect and ±100 for the full control effect; nearly all actives have a fitted effect of over 60% in size
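First, TGR (20 nM dispensed) and NADPH were mixed with compound. Second, a 15 min room-temperature incubation followed. Third, further NADPH and then DTNB were added to start the reaction. Finally, TNB absorbance was monitored kinetically.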
Shiga toxin inh: A qHTS for Small Molecule Inhibitors of Shiga Toxin; Vero cells, Shiga toxin protein synthesis inhibition reporter; inhibition, % at 38.7 µM; 290,000 compounds, 9.2% hits; AID 2315, 2010; in the data active = inhibition mostly above about 28%, no sharp cut-off; inactive = mostly below about 43%; also: 0% is about no effect
TbPYK inhibitor: qHTS of Trypanosoma Brucei Inhibitors; AID 624173, 2012; 410,000 compounds, 0.12% hits; pyruvate kinase (Trypanosoma brucei), Q57TT1; TbPYK enzyme, Kinase-Glo Plus ATP luminescence, 45 min; Potency, µM (series often up to 76.8 µM), for the others: top-dose activity, negative = inhibition, hits mostly inhibitors; also: potency is read from the fitted curve at half-maximal effect; % is scaled to controls: 0 for no effect and ±100 for the full control effect; nearly all actives have a fitted effect of over 50% in size
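In this concentration-response screen, enzyme-free wells defined baseline while DMSO plates tracked drift. Each reaction combined TbPYK, substrate, compound and 130 uM ADP for 45 min at room temperature. Kinase-Glo Plus luminescence gave the signal.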
FBPA Giardia inh: qHTS Assay for Inhibitors of Fructose-1,6-bisphosphate Aldolase from Giardia Lamblia; A8B2U2; purified Giardia FBPA; Potency, µM (top dose mostly 59.6 µM), for the others: top-dose activity, negative = inhibition, usual class: inhibitors; 290,000 compounds, 0.71% hits; AID 2451, 2010; also: potency is read from the fitted curve at half-maximal effect; % is scaled to controls: 0 for no effect and ±100 for the full control effect; nearly all actives have a fitted effect of over 55% in size
Target sequence (A8B2U2 whole entry, looked up): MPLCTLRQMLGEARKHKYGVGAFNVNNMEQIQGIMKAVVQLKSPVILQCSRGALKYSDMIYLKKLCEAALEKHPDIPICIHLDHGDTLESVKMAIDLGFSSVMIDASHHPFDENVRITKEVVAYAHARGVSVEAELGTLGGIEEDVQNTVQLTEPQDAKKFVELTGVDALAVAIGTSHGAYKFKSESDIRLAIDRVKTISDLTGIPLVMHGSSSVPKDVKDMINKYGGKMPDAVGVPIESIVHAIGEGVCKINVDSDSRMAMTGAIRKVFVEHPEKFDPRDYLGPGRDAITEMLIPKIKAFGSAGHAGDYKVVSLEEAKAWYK
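Giardia FBPA (40 nM reagent) was preincubated 10 min at RT with compound (up to 57.5 uM final), then substrate plus GAPDH/TPI/NAD/arsenate coupling system with diaphorase/resazurin was added; resorufin fluorescence (525/598 nm) was read after 20 min.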
Active calls of the source: *; ? = inconclusive; / = no result shown; + = active, no number; [ ] = another dose, or the depositor's remark. Many of the other results were omitted from the sample, so hits are more common in it than they were. Unless noted, calls follow the shape of the dose curve; as a rule, active = well fitted curve in the direction sought with a large enough effect; inconclusive = small, poorly fitted or top-dose-only effect, or another doubt; inactive = no such curve, though single readings can be large; an effect the other way counts as inactive or inconclusive.

SMILES	LmPK inh	Cycloheximide cs	Sm TGR block	Shiga toxin inh	TbPYK inhibitor	FBPA Giardia inh
O=C(Nc1cccc2ccccc12)N1N=CCC1c1ccccc1 (stereo not given)	9%	59*	13%	109*	-19%	-3%
Cc1cc(C)c(NC(=O)NC(=O)c2cccc(F)c2)c(C)n1	-2%	15*	4%	37	7%	4%
O=C(O)c1ccc(/C=N/N2CCN(c3ccccc3)CC2)cc1	-9%	34*	-1%	88*	0%	2%
O=C(O)CCCn1c(=S)[nH]c2c(sc3ccc([N+](=O)[O-])cc32)c1=O	?	-2	-15%	-3	20µM*	?
O=C(COC(=O)C1CC1)Nc1c(Cl)cccc1C(F)(F)F	/	/	0%	/	-4%	/
C/C(N)=C(/C#N)C(=O)COC(=O)c1ccc(OCC2CCCO2)cc1 (stereo not given)	3%	22*	-13%	50*	5%	4%
O=C(c1ccccc1)C(CCC(CN1CCOCC1)C(=O)c1ccccc1)CN1CCOCC1 (stereo not given)	-1%	-7	8.9µM*	-29	-6%	-11%
O=C(Nc1cccc2ccccc12)c1ccccc1	3%	42*	7%	96*	0%	-2%
Cc1nc(-c2ccccc2)nc2sc(C(=O)c3ccc(F)cc3)c(N)c12	1%	2	2%	-10	-2%	4%
CC(C)C[C@H](NC(=O)[C@H](Cc1ccccc1)NC(=O)CNC(=O)[C@@H](COC(C)(C)C)NC(=O)[C@@H](N)Cc1ccc(O)cc1)C(=O)N[C@H](C(=O)O)[C@@H](C)OC(C)(C)C	/	-4	/	-3	/	1%
Cc1ccc2c(CN3CCN(Cc4ccccc4)CC3)cc(=O)oc2c1	2%	-7	?	18	-2%	-5%
OCC1(Cc2ccccc2)CCN(Cc2cnc(-c3ccc(Cl)cc3)nc2)CC1	-3%	39*	4%	91*	4%	1%
CCCN(C)C1CN(Cc2cn(Cc3ccc(OC)cc3)nn2)S(=O)(=O)C1 (stereo not given)	/	/	/	/	-13%	/
COc1ccc(C)cc1NC(=O)N1CCC(CO)(CC2CCCCO2)CC1 (stereo not given)	-2%	-3	/	11	0%	-4%
Cc1ccc(OCc2cc(C(=O)N(C)Cc3cnn(-c4ccccc4C)c3)no2)cn1	3%	20*	-10%	35	-1%	/
Cc1ccc2ccc(S(=O)(=O)NCc3ccccn3)cc2c1	12%	19	-2%	39*	0%	1%
Cc1ccc(NC(=O)Cc2ccc(F)cc2)cc1	-4%	21*	-3%	13	3%	-3%
CSc1ncccc1C(=O)Nc1ccc(OC(F)(F)F)cc1	6%	13*	0%	15	-14%	-5%
CC(C)OC(=O)CC1C(=O)NCCN1C(=O)COc1ccc(C(C)(C)C)cc1 (stereo not given)	2%	-10	-11%	-9	8%	10%
OC1CCCC1	/	/	-2%	/	-11%	/
CCOC(=O)c1c(/N=C/C2=C(O)CC(C)(C)CC2=O)sc(C(C)=O)c1C	0%	23*	-20%	57*	-3%	-1%
CC(C)Oc1ccc(C(=O)Nc2ccc(N3CCN(C(=O)c4ccco4)CC3)cc2)cc1	3%	-3	-12%	-10	-1%	4%
CCOc1ccc(N=C(C)Nc2ccc(OCC)cc2)cc1	/	/	/	/	-2%	/
COCCCNC(=O)c1ccc(-n2c(-c3ccccc3)cc3c2CCCCC3)cc1	/	23*	1%	103*	1%	/
NC(=O)C1CC(=O)N(c2ccc(OCc3ccc([N+](=O)[O-])cc3)cc2)C1 (stereo not given)	1%	26*	-1%	/	-1%	3%
SMILES	LmPK inh	Cycloheximide cs	Sm TGR block	Shiga toxin inh	TbPYK inhibitor	FBPA Giardia inh
CC(C(=O)Nc1ccc(F)c(Cl)c1)N1Cc2ccccc2C1=O (stereo not given)	/	/	3%	/	3%	/
Cc1ccnc(NC(=O)c2ccc(N3C(=O)CCC3=O)cc2)c1	-23%	45*	2%	49*	-2%	5%
COC(=O)C(O)(NC(=O)OCc1ccccc1)C(F)(F)F (stereo not given)	3%	1	3%	-4	7%	1%
O=C(COC(=O)c1ccccc1[N+](=O)[O-])c1ccc2c(c1)OCO2	/	/	5%	/	?	/
O=C(NCC1CCCN1S(=O)(=O)c1cccs1)C(=O)Nc1ccc(F)cc1F (stereo not given)	/	/	-9%	/	-2%	/
Cc1ccc(N2CCN(c3c(CN4CCCC4)c(=O)oc4ccccc34)CC2)c(C)c1	/	/	9%	/	1%	/
COc1ccc(NC(=O)/C=C/c2cccc(F)c2)cn1	-1%	43*	-1%	72*	3%	-22%
N#Cc1nc(-c2ccccc2)oc1NCc1ccco1	0%	24*	-5%	+	0%	-1%
C=CCn1c(SCC(=O)Nc2cc(C)on2)nnc1C1COc2ccccc2O1 (stereo not given)	-1%	4	-1%	-3	-9%	7%
CCOc1ccc(-n2c(=O)c3c(C)c(C(=O)N(C)C)sc3n(Cc3cc(C)ccc3C)c2=O)cc1	/	/	2%	/	1%	/
Cc1ccc2cc(C3CC(c4cccs4)=NN3S(C)(=O)=O)c(Cl)nc2c1 (stereo not given)	0%	-3	2%	14	5%	-6%
CCC(=O)N1CCc2cc(Br)cc(S(=O)(=O)N3CCCC(C(=O)N(C)c4ccc(Br)cc4)C3)c21 (stereo not given)	/	/	-7%	/	-5%	/
COc1cccc(C(=O)Nc2ccccc2N2CCCC2)c1	0%	1	1%	13	5%	-10%
COc1ccc(Cc2nnc(SCC(=O)N(C)CC(=O)Nc3ccc(C)cc3)o2)cc1	/	/	0%	/	1%	/
Cc1ccccc1-c1noc(CSc2nc3ccccc3[nH]2)n1	/	/	0%	/	1%	/
COc1ccccc1S(=O)Cc1ccc(C(=O)NCCc2ccc(Cl)cc2)o1 (stereo not given)	8%	-6	40µM*	-7	-15%	1%
Cc1ccc2c(c1)C(=O)N1c3cc(C)c(C)cc3NC(=O)C1C(=O)N2 (stereo not given)	/	/	/	/	-4%	/
CC1=NN(c2nc(-c3ccccc3)cs2)C(=O)C1	-2%	16*	-2%	24	-5%	15%
COc1ccc(NC(=O)NC(C)c2ccccc2)cc1 (stereo not given)	-6%	-2	3%	-9	2%	/
CCOc1ccc(C(=S)N2CCCC2)cc1OC	-3%	-6	0%	-5	-4%	-6%
O=C(O)CCc1ccc(-c2ccccc2)n1-c1cccc(C(=O)O)c1	-4%	131*	11µM*	174*	-9%	0%
Cc1cccc(-c2nc(C#N)c(N3CCC(C)CC3)o2)c1	5%	2	-14%	-9	-1%	-5%
COc1ccc2c(c1)OCC(Cc1ccc(OC)c(O)c1)C2=O (stereo not given)	/	/	/	/	/	1%

Source: PubChem (National Center for Advancing Translational Sciences (NCATS))
